# Laboratory results taken from the supplement of paper PMC6555819.
# How the values were obtained:
# Assay in all cases: PBM binding z-score (relative to random genomic background probes); higher = stronger binding; sequences stand for … in GC…GCGATTGACAGCGTAGAATGAAGG
# [1] = system: PPARg:RXRa DBDmut IVT, anti-RXR (DBD mutation: RXRa K156A/R161A, NR concentration 270 nM, RXRa partner concentration 90 nM)
# Summary of the method: (§1)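 Random background probes are the reference for binding z-scores. These scores derive from regression-normalized fluorescence on custom Agilent 4×180K protein-binding microarrays incubated 1 h with ligand-free nuclear receptor dimers. Binding was detected with antibodies against each partner (one per run).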
# [2] = system: PPARg:RXRa IVT, anti-PPARg (NR concentration 270 nM, RXRa partner concentration 90 nM)
# Summary of the method: as §1
# [3] = system: PPARg DBDmut:RXRa IVT, anti-PPARg (DBD mutation: PPARg1 K132A/R137A, NR concentration 270 nM, RXRa partner concentration 90 nM)
# Summary of the method: as §1
# [4] = system: PPARg DBDmut IVT, anti-PPARg (DBD mutation: PPARg1 K132A/R137A, NR concentration 270 nM)
# Summary of the method: as §1
# [5] = system: PPARg homodimer (NR concentration 180 nM)
# Summary of the method: as §1
# [6] = system: PXR:RXRa (NR concentration 270 nM, RXRa partner concentration 90 nM)
# Summary of the method: as §1
# [7] = system: PXR homodimer (NR concentration 270 nM)
# Summary of the method: as §1
# [8] = system: RARa:RXR (NR concentration 270 nM, RXRa partner concentration 90 nM)
# Summary of the method: as §1
# [9] = system: RARa homodimer (NR concentration 270 nM)
# Summary of the method: as §1
# [10] = system: RARb:RXRa (NR concentration 270 nM, RXRa partner concentration 90 nM)
# Summary of the method: as §1
# [11] = system: RARb homodimer (NR concentration 270 nM)
# Summary of the method: as §1
# [12] = system: RARg:RXRa (NR concentration 270 nM, RXRa partner concentration 90 nM)
# Summary of the method: as §1
# [13] = system: RARg homodimer (NR concentration 270 nM)
# Summary of the method: as §1
# [14] = system: RXRa DBDmut IVT, anti-RXR (DBD mutation: RXRa K156A/R161A, NR concentration 90 nM)
# Summary of the method: as §1
# [15] = system: RXRa homodimer (NR concentration 180 nM)
# Summary of the method: as §1
# [16] = system: THRa:RXRa (NR concentration 90 nM, RXRa partner concentration 90 nM)
# Summary of the method: as §1
# [17] = system: THRa homodimer (NR concentration 90 nM)
# Summary of the method: as §1
# [18] = system: VDR homodimer (NR concentration 270 nM)
# Summary of the method: as §1
Sequence,PBM binding z-score [1],PBM binding z-score [2],PBM binding z-score [3],PBM binding z-score [4],PBM binding z-score [5],PBM binding z-score [6],PBM binding z-score [7],PBM binding z-score [8],PBM binding z-score [9],PBM binding z-score [10],PBM binding z-score [11],PBM binding z-score [12],PBM binding z-score [13],PBM binding z-score [14],PBM binding z-score [15],PBM binding z-score [16],PBM binding z-score [17],PBM binding z-score [18]
TCTAGCAGGCCAGAGGGCCACTCAAGAGGTACGG,0.914,-0.0389,-0.285,-0.851,-0.331,-0.535,-0.284,-0.732,-0.342,0.248,-0.0244,-0.057,-0.117,-0.104,0.144,-0.545,-1.1,-0.232
TTACCAAGGTGAAAGGTCGTTGACGCACGCCTTG,2.81,4.77,0.591,0.0484,2.15,4.13,0.552,5.9,-0.179,3.21,2.87,4.52,2.25,0.212,6.19,3.34,0.822,1.41
CCTAGTTGGTCAAGTTCACACACGCTATAGGTAC,1.95,1.82,0.944,1.02,2.59,3.63,5.51,2.27,1.56,2.92,3.1,2.45,2.72,3.31,2,2.12,1.46,5.29
TAGCCTAGCTCATTGGGCCAGTATAGTACGCATC,0.043,-0.244,-0.824,-1.08,-1.36,-0.795,-0.368,-0.451,-1.17,-0.719,-0.698,-0.5,-0.328,-0.683,-0.449,-0.611,-0.587,-0.87
TCTCGCAGGCCAGAGGGTCACTCAAGAGGTACGG,0.998,0.394,-0.712,-0.719,0.381,1.62,-0.348,2.25,-0.311,2.45,2.75,2.79,2.32,0.313,2.76,1.73,0.0741,0.536
ATCTCTAGGTAAAAGTTCACTGAATCCCGAGGAT,2.27,4.44,1.42,1.19,1.29,3.44,2.38,2.99,1.08,2.97,3.15,3.04,2.99,0.997,3.02,2.01,0.473,2.79
GCATATCGGTAATACAAGGTGAAAGTCCGATTGT,0.472,0.945,0.308,0.208,0.544,0.155,0.188,0.793,0.00157,0.541,0.774,0.308,0.268,0.112,0.446,3.07,0.911,-0.28
CGTCCAAGGCCAGCAGGTCAGTGAAAGCGACGTG,0.153,-0.0441,-0.768,-0.983,0.0229,0.29,-0.389,0.692,-1.23,2.36,2.34,1.85,2,-0.479,0.648,1.3,0.193,-0.465
GGAACGCGGGCAAAGTTGATAGCATCTGTCGACG,0.331,0.502,-0.831,-0.512,-0.0903,-0.43,-0.509,0.0758,-0.689,0.414,-0.251,0.143,0.259,0.0126,0.126,-0.6,-1.04,-0.471
TCTGCTAGGTCAGTTGGTCATCTAACGAGCTGCC,2.75,3.27,0.685,0.261,0.396,0.316,-0.767,0.721,-0.587,3.47,2.81,2.87,3.99,0.589,1.25,1.63,0.119,-0.506
CCTTACGGATCACTGACAGGTTATAGCATTTGGA,0.71,-0.0645,0.405,0.544,0.811,0.356,0.678,0.397,1.14,0.471,0.537,0.614,0.579,0.744,0.347,0.372,0.628,0.612
AGAATGTGGTTAAGATCAGGGAAACAGAATACAT,-0.145,0.0486,0.832,0.677,0.635,0.308,0.679,0.217,0.647,0.103,0.296,0.287,0.502,-0.315,-0.0174,0.458,-0.00414,0.151
TAGTCTAGGTCATTCAGGGGCCAGTATAGAAAGC,5.32,5.97,1.69,1.74,2.29,2.53,0.48,3.32,0.639,3.73,3.57,5.83,4.7,2.05,2.96,3.63,1.42,1.88
GCTTACGGGTCGAAGGTTATAGCATGAATAGAAT,0.529,2.66,0.973,0.687,1.39,2.65,-0.142,3.79,-0.0107,1.49,0.86,2.31,1.28,0.891,3.72,1.55,-0.161,0.682
CCAGACAGGTGAAAGCTAACTCAGTCTGGTACGC,1.15,0.32,-0.519,-0.546,-0.106,-0.352,-0.314,-0.197,-0.137,0.542,-0.273,0.135,0.254,-0.328,0.326,-0.0859,-0.832,-0.146
CCTACTGGGCCAAGGTCAATGATCAGTCAAAGCA,3.63,4.57,-0.437,-1.01,1.4,2.51,0.323,2.81,0.147,3.27,3.38,3.51,3.62,0.404,3.12,3.18,1.77,1.61

Sequence,PBM binding z-score [1],PBM binding z-score [2],PBM binding z-score [3],PBM binding z-score [4],PBM binding z-score [5],PBM binding z-score [6],PBM binding z-score [7],PBM binding z-score [8],PBM binding z-score [9],PBM binding z-score [10],PBM binding z-score [11],PBM binding z-score [12],PBM binding z-score [13],PBM binding z-score [14],PBM binding z-score [15],PBM binding z-score [16],PBM binding z-score [17],PBM binding z-score [18]
CCTTACGGATCACGAGGTTATAGCACGACGAGCG,0.221,0.106,-0.412,0.232,1.02,1.02,0.695,1.36,0.995,0.621,1.15,0.741,0.714,0.575,1.62,1.52,1.08,1.06
CGAACGAGGGCATGTGTTGATAGCAAATGCCGAT,2.61,1.67,0.15,-0.912,0.123,0.241,-0.168,0.367,0.149,1.81,0.926,1.08,1.7,2.64,0.745,1.03,0.0176,1.44
GCTAGTTGGTCAGTAAAAGGTCGCACACCGGTCG,0.512,1.32,-0.491,-0.677,1.76,2.07,-0.218,2.6,0.227,2.34,2.98,2.68,1.8,0.145,1.95,1.61,0.192,0.447
CCGACTGGTGCAAAGGTTACCATACTCAGTACGA,0.299,2.67,0.0281,-0.547,1.18,2.07,-0.109,2.87,0.34,1.96,2.08,2.07,1.32,0.63,2.93,1.45,0.0703,0.351
CCTCTGAGGACAACAGGAGGTCAGAGCTGCCAGA,0.791,0.943,-0.185,-0.809,1.58,1.87,0.497,2.39,0.218,2.9,3.48,3.66,3.51,1.29,1.78,3.92,3.02,1.69
CAAGACAGGTGAGAAGGTAACTCAGCCTCGATTA,0.761,1.21,-0.174,-0.268,0.64,0.215,0.678,0.355,0.384,0.867,0.607,0.784,0.824,-0.536,0.481,0.413,0.475,-0.249
CGAAATAGGTCATCCAGGACAGTGAATACATTGA,7.78,7.89,2.68,2.13,2.1,3.15,1.18,3.92,1.27,4.59,3.71,5.08,4.84,2.26,4.96,3.96,1.19,1.92
CCTACTGGGCCATCAGGTCATTAATATCAACGTT,4.28,5.01,0.502,0.269,2.46,1.25,0.741,1.51,0.585,1.94,2.55,1.64,1.8,0.551,0.85,2.99,2.9,1.56
GGAACGAGGGCGAGTTGATAGCAGAGTTTGATGG,0.699,-0.0712,-0.327,0.298,0.0249,0.0143,-0.021,0.0866,-0.148,0.356,-0.0873,-0.0842,0.176,1.73,0.0566,-0.305,-0.578,1.12
GAACCAAGGTGAATAGGTCGTTGATGAGTAGGCG,1.81,2.56,-0.234,-0.27,0.411,0.765,-0.0642,1.68,-0.0573,1.95,1.78,2.53,1.25,-0.268,2,1.77,0.124,-0.00141
TCTATTAGTTGATTAGTGCAACCGAAACAGCGGA,1.81,0.352,1.1,1.5,0.86,0.603,0.441,0.464,1.06,0.332,0.0135,0.467,0.362,0.964,0.333,0.158,0.00829,0.654
CTCGAAAGGTCGTGCTCAGGCGAGTATACCAAAC,0.449,1.53,0.141,-0.559,0.928,2.68,-0.312,3.16,-0.0786,3.98,2.65,4.35,3.64,1.3,4.75,2.88,-0.037,0.812
GCATATATGTAATACAAGGTGAAAGTCCGATTGT,1.6,1.75,0.651,0.705,0.207,0.156,0.0966,1.35,0.0285,0.445,0.691,0.257,0.615,0.612,0.52,2.79,1.14,-0.0295
GATACAGGGTCAGCTAGAGGCCAGGGTATGGAAA,0.631,2.38,0.352,-0.589,2.74,2.94,0.0758,4.28,0.0773,4.06,3.59,6.74,4.95,0.978,4.38,3.08,0.844,1.01
CCGAGTAGGGTATGGGGCATTCAGGCAACGGTGA,0.659,1.58,-0.658,-0.796,0.951,-0.379,-0.14,-0.154,0.135,0.278,0.595,-0.153,-0.189,-0.938,0.102,0.159,0.0739,0.36
